Measurements as given in PubChem BioAssay AID1159580 (chemical genetic matrix, 2015).
Among all 5,500 compounds or so, about 2,000 (36%) were called active. Inconclusive results (about 18%) are left out. Cut-off read from the data, not from the text of the source: active = normalized growth mostly below about 0.91 (no sharp cut-off); inconclusive = no clear call, values can overlap the other calls; inactive = mostly above about 0.92. This is one part of the list.

Test: chemical genetic growth profiling, strain panel (AID 1159580);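 note: tested at 20 µM; growth read once vehicle control cultures reached saturation at 30 °C; 1 = growth at the plate median or of vehicle wells; lower values mean less growth of the strain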
Settings: S. cerevisiae deletion strains, growth OD
[1] = locus YDL101C, strain DUN1, active compounds read low
[2] = locus YHR030C, strain SLT2, active compounds read low

Measured: normalized growth

CCOC(=O)COc1ccc2c(c1)OC(C)(C)CC2=O
inactive: locus YAL013W, strain DEP1, active compounds read low 0.998 | locus YBR229C, strain ROT2, active compounds read low 0.994 | locus YCL061C, strain MRC1, active compounds read low 0.964 | [1] 0.993 | locus YDL134C, strain PPH21, active compounds read low 1.01 | locus YDR150W, strain NUM1, active compounds read low 0.872 | locus YEL061C, strain CIN8, active compounds read low 1.01 | locus YGR078C, strain PAC10, active compounds read low 1 | locus YGR229C, strain SMI1, active compounds read low 1.01 | [2] 0.947 | locus YHR087W, strain rtc3, active compounds read low 0.976 | locus YJR043C, strain POL32, active compounds read low 0.994 | locus YJR075W, strain HOC1, active compounds read low 0.974 | locus YLR039C, strain RIC1, active compounds read low 1.05 | locus YLR058C, strain SHM2 (second series), active compounds read low 1 | locus YLR085C, strain ARP6, active compounds read low 0.965 | locus YLR262C, strain YPT6, active compounds read low 1.02 | locus YML094W, strain GIM5, active compounds read low 1.02 | locus YMR219W, strain ESC1, active compounds read low 0.988 | locus YMR263W, strain SAP30, active compounds read low 1.01 | locus YMR307W, strain GAS1, active compounds read low 0.986 | locus YNL128W, strain TEP1, active compounds read low 1.01 | locus YNL153C, strain GIM3, active compounds read low 0.966 | locus YNL298W, strain CLA4 (second series), active compounds read low 1.01 | locus YNL322C, strain KRE1, active compounds read low 1 | locus YNR030W, strain Alg12, active compounds read low 1 | locus YPL055C, strain LGE1, active compounds read low 0.849 | locus YPL241C, strain CIN2, active compounds read low 0.953 | locus YPR135W, strain CTF4, active compounds read low 1.03

Cc1oc2c(F)c(F)c(F)c(F)c2c1C(=O)ONC(N)c1ccc(OS(=O)(=O)N(C)C)cc1 (stereo not given)
inactive: locus YAR019C, strain CDC15, active compounds read low 0.958 | locus YBL105C, strain PKC1, active compounds read low 0.963 | locus YBR135W, strain CKS1, active compounds read low 0.971 | locus YBR136W, strain MEC1, active compounds read low 0.958 | locus YBR160W, strain CDC28, active compounds read low 0.976 | locus YDL017W, strain CDC7, active compounds read low 0.973 | locus YDL028C, strain MPS1, active compounds read low 0.959 | [1] 0.985 | locus YDL108W, strain KIN28, active compounds read low 0.978 | locus YDL132W, strain cdc53, active compounds read low 0.982 | locus YDL214C, strain PRR2, active compounds read low 0.969 | locus YDR052C, strain DBF4, active compounds read low 0.971 | locus YDR054C, strain cdc34, active compounds read low 0.976 | locus YDR226W, strain ADK1, active compounds read low 0.969 | locus YDR477W, strain SNF1, active compounds read low 0.946 | locus YER123W, strain YCK3, active compounds read low 0.926 | locus YER133W, strain GLC7, active compounds read low 0.958 | locus YFL009W, strain cdc4, active compounds read low 0.962 | locus YFL029C, strain CAK1, active compounds read low 0.958 | locus YFR003C, strain YPI1, active compounds read low 0.968 | locus YFR019W, strain FAB1, active compounds read low 0.937 | locus YFR028C, strain CDC14, active compounds read low 0.963 | locus YGR040W, strain KSS1, active compounds read low 0.949 | locus YGR052W, strain FMP48, active compounds read low 1.03 | locus YGR092W, strain DBF2, active compounds read low 0.989 | [2] 0.937 | locus YHR079C, strain IRE1, active compounds read low 0.981 | locus YHR082C, strain KSP1, active compounds read low 1.02 | locus YHR205W, strain SCH9, active compounds read low 0.926 | locus YIL147C, strain SLN1, active compounds read low 0.96 | locus YJL095W, strain BCK1, active compounds read low 0.983 | locus YJL128C, strain PBS2, active compounds read low 0.972 | locus YJL157C, strain FAR1, active compounds read low 0.963 | locus YJR016C, strain ILV3, active compounds read low 0.972 | locus YJR066W, strain TOR1 (second series), active compounds read low 0.918 | locus YJR066W, strain TOR1, active compounds read low 0.985 | locus YKL048C, strain ELM1, active compounds read low 0.981 | locus YKL067W, strain YNK1, active compounds read low 0.975 | locus YKL101W, strain HSL1, active compounds read low 0.966 | locus YKL193C, strain SDS22, active compounds read low 0.969 | locus YKL203C, strain TOR2, active compounds read low 0.99 | locus YLR113W, strain HOG1, active compounds read low 0.966 | locus YLR133W, strain CKI1, active compounds read low 0.96 | locus YLR403W, strain SFP1, active compounds read low 0.921 | locus YML070W, strain DAK1, active compounds read low 0.955 | locus YMR001C, strain CDC5, active compounds read low 0.963 | locus YMR205C, strain PFK2 (second series), active compounds read low 0.975 | locus YMR277W, strain FCP1, active compounds read low 0.964 | locus YNL006W, strain LST8, active compounds read low 0.97 | locus YNL020C, strain ARK1, active compounds read low 0.982 | locus YNL161W, strain CBK1, active compounds read low 0.971 | locus YNL183C, strain NPR1, active compounds read low 0.964 | locus YNL207W, strain RIO2, active compounds read low 0.967 | locus YNL222W, strain SSU72, active compounds read low 0.976 | locus YNL307C, strain MCK1 (second series), active compounds read low 0.952 | locus YOL078W, strain AVO1, active compounds read low 0.963 | locus YOL136C, strain PFK27, active compounds read low 0.952 | locus YOR061W, strain CKA2, active compounds read low 0.951 | locus YOR119C, strain RIO1, active compounds read low 0.97 | locus YOR231W, strain MKK1, active compounds read low 0.986 | locus YOR329C, strain SCD5, active compounds read low 0.972 | locus YPL031C, strain PHO85, active compounds read low 0.94 | locus YPL153C, strain RAD53, active compounds read low 0.946 | locus YPL204W, strain HRR25, active compounds read low 0.963 | locus YPL209C, strain IPL1, active compounds read low 0.974 | locus YPL256C, strain CLN2, active compounds read low 0.959 | locus YPR025C, strain CCL1, active compounds read low 0.968 | locus YPR106W, strain ISR1, active compounds read low 0.986 | locus YPR111W, strain DBF20, active compounds read low 0.98 | strain NNK1, active compounds read low 0.993 | strain TSCII, active compounds read low 0.967
